Compound activity (PubChem)
A selection: hits, their analogues and other compounds. The true share with any hit is near 11%.
Luciferase inh = Photinus pyralis luciferase inhibition; P08659; purified P. pyralis luciferase, luminescence, biochemical; Potency, µM (series often up to 115 µM), most hits filed as inhibitors; 76,000 compounds, 2.5% hits; AID 1347043; further: nearly all actives have a fitted effect of over 65% in size
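Inhibitors were tested against purified firefly luciferase in a biochemical, low-substrate format (both substrates at 10uM) and luminescence measured with a CCD imager.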
NPR1 antag = blocks ANP-stimulated signaling of human Npr1 receptor; P16066; HEK293 hNpr1 GloSensor cGMP, ANP-stimulated luminescence; Potency, µM (doses to about 46.3 µM), for the others: top-dose activity change, negative = inhibition, actives largely listed as inhibitors; 76,000 compounds, 1.6% hits; calls by dose curve; further: nearly all actives have a fitted effect of over 60% in size
Target sequence (P16066 whole entry, looked up): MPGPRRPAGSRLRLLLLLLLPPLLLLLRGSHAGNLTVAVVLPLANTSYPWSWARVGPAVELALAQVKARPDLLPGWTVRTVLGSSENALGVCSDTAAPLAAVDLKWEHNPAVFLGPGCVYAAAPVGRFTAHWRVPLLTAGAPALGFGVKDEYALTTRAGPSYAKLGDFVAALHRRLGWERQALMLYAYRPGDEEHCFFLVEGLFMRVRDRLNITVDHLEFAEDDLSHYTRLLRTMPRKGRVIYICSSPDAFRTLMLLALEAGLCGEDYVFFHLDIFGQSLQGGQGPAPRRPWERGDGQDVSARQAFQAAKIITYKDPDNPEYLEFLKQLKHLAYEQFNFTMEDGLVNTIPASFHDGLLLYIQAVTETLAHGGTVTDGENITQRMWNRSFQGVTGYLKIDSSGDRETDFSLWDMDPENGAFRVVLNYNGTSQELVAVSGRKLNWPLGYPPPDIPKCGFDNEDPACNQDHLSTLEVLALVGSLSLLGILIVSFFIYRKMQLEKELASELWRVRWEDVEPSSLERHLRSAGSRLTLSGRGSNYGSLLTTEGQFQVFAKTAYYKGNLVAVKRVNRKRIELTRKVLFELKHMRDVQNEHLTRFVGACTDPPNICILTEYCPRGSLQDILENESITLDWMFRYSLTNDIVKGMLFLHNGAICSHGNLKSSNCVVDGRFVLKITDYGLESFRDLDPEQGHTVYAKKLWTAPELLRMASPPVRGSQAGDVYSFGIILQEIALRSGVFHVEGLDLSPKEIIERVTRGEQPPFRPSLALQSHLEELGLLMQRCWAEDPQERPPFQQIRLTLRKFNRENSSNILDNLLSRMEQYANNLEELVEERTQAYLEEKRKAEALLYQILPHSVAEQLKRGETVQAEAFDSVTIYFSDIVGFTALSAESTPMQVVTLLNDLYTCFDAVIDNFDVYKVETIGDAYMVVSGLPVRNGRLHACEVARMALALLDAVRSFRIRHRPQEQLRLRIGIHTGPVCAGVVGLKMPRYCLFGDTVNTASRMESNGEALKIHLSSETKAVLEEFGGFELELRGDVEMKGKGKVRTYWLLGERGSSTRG
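Compound pre-incubated 30 min at room temperature on GloSensor-loaded HEK293 cells stably carrying hNpr1 and the pGS-40F cGMP biosensor. Stimulation uses hNppA at 0.1 nM final; luminescence is taken at baseline and 20 min post-agonist.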
NIH3T3 tox = kills NIH 3T3 cells | NIH 3T3 viability, CellTiter-Glo ATP luminescence, 48-72 h | Potency, µM (highest dose often 96.7 µM), inactives show top-dose activity change, negative = cytotoxicity, usual class: inhibitors | 94,000 compounds, 4.3% hits; further: nearly all actives have a fitted effect of over 55% in size
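Viability of NIH 3T3 cells after 48 or 72 hr compound treatment at 37 °C was assessed by CellTiter-Glo, with luminescence imaged following a 10 min room-temperature step.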
HEK293 tox = kills HEK 293 cells | Potency, µM (top dose mostly 115 µM), for inactives: at the top dose activity change, negative = cytotoxicity, usual class: inhibitors | 94,000 compounds, 6.6% hits | HEK 293 viability, ATP luminescence (CellTiter-Glo), 48-72 h; further: nearly all actives have a fitted effect of over 60% in size
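HEK 293 cells at 250 cells/well were exposed to compounds by pintool transfer for 48 or 72 hr at 37 degree Celsius, 5% CO2. Viability was read as ATP-coupled luminescence with CellTiter-Glo after 10 min at room temperature.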
An asterisk follows results filed as active; i = inactive; ? = inconclusive; nt = no result shown; [ ] = remark or other dose. Unless noted, the call rests on the fitted dose curve; in most records, active means well fitted curve in the direction sought with a large enough effect; inconclusive means small, poorly fitted or top-dose-only effect, or another doubt; inactive means no such curve, though single readings can be large; an effect the other way counts as inactive or inconclusive. On the % scale 0 is the no-effect control and ±100 the full control effect; potency means the concentration at half of the fitted maximal effect.

SMILES	Luciferase inh	NPR1 antag	NIH3T3 tox	HEK293 tox
COc1ccccc1-c1[nH]nc2ncc(-c3cccc(O)c3)nc12	i	-5%[70.6 µM]	?	40µM*
O=C(c1cn[nH]c1-c1ccc(F)cc1)N1CCC(OCCOc2ccccc2)CC1	nt	nt	?	50µM*
Cc1cccc(NC(=O)Nc2ccc(C)n(CC(=O)NCCN3CCCC3)c2=O)c1	i	0%	-13%	-2%
CN1CCCC2(C1)CN(Cc1cccnc1)c1ccc(C(=O)NCC3CCCCC3)cc12 (centres undefined)	i	1%[70.6 µM]	35µM*	89µM*
O=C(NCC1CCCO1)C1CCN(C(=O)c2ncn3c2COC(c2ccc(F)cc2)C3)CC1 (centres undefined)	40µM*	0%	-32%	-2%
O=S1(=O)c2cccnc2OC(COc2ccccc2)CN1Cc1cccs1 (centres undefined)	nt	nt	28µM*	?
COc1ccc(-n2nc3n(c2=O)CCN(C(=O)c2ccccc2)C3)cc1	nt	nt	-28%	-19%
COc1cccc(-c2ccnc(-c3nnc(C)n3CCN3CCOCC3)c2)c1	i	-1%[70.6 µM]	-19%[138 µM]	?
Cc1cc(C(=O)NCc2cccs2)c2c(C3CCCNC3)noc2n1 (centres undefined)	nt	nt	-3%	-5%
CN(C)c1ccc(C(=O)N2CCC(n3cc(-c4nc(-c5ccccc5)no4)nn3)C2)cc1 (centres undefined)	?	0%	?	45µM*
O=C(C1CCCC1)N1CCC(C(=O)N2CCCC(c3nc4ncccc4[nH]3)C2)CC1 (centres undefined)	nt	nt	-19%	-28%
CC(C)CNC(=O)C1CCCN1Cc1ccc(-c2cncnc2)cc1 (centres undefined)	nt	nt	-25%[138 µM]	-21%[172 µM]
Fc1ccc(Nc2cnc3ccc(N4CCOCC4)nn23)cc1F	i	0%[70.6 µM]	?	?
Cc1ccc(NC(=O)c2cc(-c3ccc[nH]3)n[nH]2)cc1F	8.9µM*	5%	?	?
CC1(Cc2ccc3c(c2)OCO3)CCCN(CC(=O)NCc2ccco2)C1 (centres undefined)	i	?	-25%	45µM*
c1csc(CN2Cc3[nH]cnc3C[C@H]2c2nc(-c3ccc4ccccc4c3)no2)c1	i	-24%[70.6 µM]	?	50µM*
Cc1cc(C)c(CNC(=O)c2nc(-c3cccc(F)c3)cc3c2ccn3C(C)C)c(=O)[nH]1	i	-7%[70.6 µM]	?	32µM*
CC(=O)Nc1ccc(C(=O)N2CCCN(c3cc(-c4ccc(Cl)cc4)[nH]n3)CC2)cc1	i	-29%	-24%	?
COCC1(C(=O)N2CCOC(c3ccc4cc(OC)ccc4c3)C2)CCC1 (centres undefined)	20µM*	-22%	?	?
COc1cccc(-c2cn3cc(C(=O)NCC4CC4)nc3s2)c1	nt	nt	?	71µM*
NCc1ccc(-c2cc(C(F)(F)F)ccc2Cl)cc1	nt	nt	25µM*	28µM*
COc1ccc(-c2cc(CC3(NCc4ccc(C)o4)COC3)no2)cc1	i	-19%[70.6 µM]	?	?
Cc1noc(CC2CCOC3(CCN(C(=O)c4cc(-c5ccc(F)cc5)n[nH]4)CC3)C2)n1 (centres undefined)	i	-7%	-25%	?
Cc1nn(-c2ccccc2)c2c1C(C)N(C1CCCN(C(=O)C3CC3)C1)C2=O (centres undefined)	nt	nt	-11%	-2%
CN(c1ccccc1)c1ccc2nnc(-c3cc(C(=O)Nc4ccccn4)ccn3)n2n1	i	3%[70.6 µM]	?	56µM*
SMILES	Luciferase inh	NPR1 antag	NIH3T3 tox	HEK293 tox
COc1ccc(-c2ccc(-c3nc(CC(C)C)no3)cn2)c2cccnc12	i	?	?	25µM*
N#Cc1ccc(CN2CCCCCCNC(=O)[C@@H]3C[C@@H](C(=O)N4CCc5ccccc5C4)C[C@@H]32)cc1	i	-14%	?	?
CNC(=O)CCn1ncc2cc(OCc3ccccc3-c3ccsc3)ccc21	50µM*	0%[70.6 µM]	?	89µM*
O=C(NCc1cccc(F)c1)C1CCN(Cc2ccccc2-c2ccccc2F)CC1	nt	nt	?	40µM*
CCCNC(=O)CCC1CCN(c2cc(NCCC)ncn2)CC1	?	-3%	-11%	1%
CCNC(=O)c1ccc2c(c1)C1(CCN(CC3CC3)C1)CN2Cc1ccccc1 (centres undefined)	i	-8%[70.6 µM]	?	?
Cc1cnc(CC2CCN(C(=O)CCC3CCCC3)C2)n1CC1CC1 (centres undefined)	nt	nt	-27%	?
CCOc1cccc2c1OC[C@@H]1CN(CCOC)C(=O)CCN(C(=O)CC)[C@H]21	nt	nt	?	-4%
COc1ccccc1OCCNC(=O)C1CCN(c2cc(C(F)(F)F)ncn2)CC1	i	?	?	-25%
O=C(NCC1CCCO1)c1ccc2oc(-c3ccc(C(F)(F)F)cc3)nc2c1 (centres undefined)	i	?	-20%	18µM*
CC1=C[C@@H](CN2CCN(c3ccc(F)cc3)CC2)[C@H](C(C)C)C[C@H]1Cc1nnc(-c2cncn2C)o1	i	-2%	?	22µM*
CC(C)NC(=O)c1ccc2nnc(-c3cccc([S+](C)(=O)[O-])c3)n2c1	nt	nt	-13%	i
Cc1cc(F)ccc1OC1CN(Cc2ccc(F)cc2)C1	i	0%[70.6 µM]	?	?
O=C1c2c(nc(COc3cc(F)cc(F)c3)n2Cc2ccccc2)NCCN1Cc1ccccc1F	i	-19%	25µM*	?
CC(=O)Nc1ccc(CN2C(=O)OC3(CCN(Cc4ccc(C(C)C)cc4)CC3)C2(C)c2ccccc2)cc1 (centres undefined)	i	-2%	35µM*	?
COc1ccccc1-n1c(=O)c(C(=O)N2CCN(C(=O)c3ccc(C(F)(F)F)cc3)CC2)nc2cccnc21	nt	nt	-6%	5%
CCOC(=O)CCCOc1cccn2c(=O)c(-c3cc(C)n(-c4cccc(C)c4)n3)c(C)nc12	i	-2%	-2%	-12%
COc1ccc(-c2nc(C(C)C)nc3c2CCN(C(=O)c2cccc(Cl)c2)CC3)cc1	i	-20%	45µM*	?
FC(F)(F)c1ccc(-c2noc([C@@H]3Cc4nc[nH]c4CN3CC3CCCCC3)n2)cc1	i	-17%[70.6 µM]	28µM*	32µM*
CC(C)C(=O)NC1CCN(C(=O)c2ccc(-c3ncccc3C#N)cc2)CC1	nt	nt	?	-18%
COc1ccc(CN2CCNc3cnc(Nc4ccccc4)cc3C2)cc1O	i	0%[70.6 µM]	?	?
COc1cccc(-c2noc(-c3ccc(-c4cn[nH]c4)nc3)n2)c1OC	i	1%	-21%	-29%
Cc1nn(Cc2ccccc2)c(C)c1[C@@H]1C=C[C@@H](NC(=O)Nc2cccc(C#N)c2)C1	i	-2%[70.6 µM]	?	71µM*
